# Source: ChEMBL document CHEMBL3988442, “University of Dundee, Small-Polar-MMV Screening Library” (2021)
# The campaign covered roughly 48,000 compounds. About 13,000 (27%) showed an effect of 50% or more. The list shows a part of the results.
# Tested on: Wolbachia pipientis
# Assay: Anti-Wolbachia Cell-Based Screen
# Format: functional
# Design: scale not given: in the data most compounds retested in dose-response had high values
# Settings: 5 µM
row,Compound,Percent Effect [%]
1,Cc1nc(CNCc2cccc(OC34CCCN(CC3)C4)c2)n[nH]1 (stereo not drawn),113.3
2,CNC(=O)c1ccc(CNC(=O)c2ccc(Cl)cc2F)cc1,6.561
3,Cc1sc2nc(SC(C)c3nc(C(C)C)no3)nc(N)c2c1C (stereo not drawn),10.39
4,CCN(C)C(=O)c1ccc(N2CCC(Oc3cccc(F)c3)CC2)nc1,-6.141
5,O=C(O)C(F)(F)F.O=C(O)C(F)(F)F.c1csc(CN2CCCn3cnc(CN4CCCC4)c3C2)c1,-7.451
6,CN(Cc1cc(=O)c(O)co1)C1CCN(c2ccc(F)cc2)CC1,-14.07
7,CCn1ncnc1C(C)Nc1cc(C)c2ccc(SC)cc2n1 (stereo not drawn),-5.818
8,CC(=O)c1cc(C(=O)NC2(c3ccc(Br)cc3)CC2)n(C)c1,-0.634
9,Cc1nnc(NCC(c2ccco2)N(C)C)c(C#N)c1C (stereo not drawn),0.3665
10,CCC1CC(=O)NCc2nc3sc(C)cn3c21 (stereo not drawn),11.81
11,Cn1ccnc1CN1CCCN(C(=O)c2cccc(CC#N)c2)CC1,107.2
12,CCC1CCCCN1S(=O)(=O)c1c(N)noc1C (stereo not drawn),0.4068
13,Cc1nn2c(N3CCS(=O)(=O)CC3)cc(-c3ccccc3)nc2c1C,-7.306
14,CC(C)c1nnc2sc(CC3CCS(=O)(=O)C3)nn12 (stereo not drawn),8.57
15,CCC1c2ccccc2CCN1C(=O)c1ccc(OC)nn1 (stereo not drawn),-4.117
16,CC1c2cc(F)ccc2CCN1CCS(=O)(=O)C(C)C (stereo not drawn),14
17,Cc1nc(CN(C)C2CCN(Cc3cccc4c3OCCO4)C2)no1 (stereo not drawn),98.62
18,O=C(O)C(F)(F)F.O=C1CC2(CCCCN2C(=O)c2ccco2)CN1c1cccnc1 (stereo not drawn),3.429
19,Cc1nnc(CN2CCC(Oc3ccc(C)c(C)c3)CC2)o1,-18.16
20,O=C(NC1(c2nnn(CC3CCCO3)n2)CCCC1)c1ccccc1 (stereo not drawn),-21.33
21,CC[C@@H]1N(Cc2ccc(C)o2)CCC[C@]12CCC(=O)N2CCOC.O=C(O)C(F)(F)F,120.4

row,Compound,Percent Effect [%]
1,COc1ccc(N)c(N2CCN(C(C)=O)CC2)n1,-3.558
2,O=C(c1nc(Cc2c[nH]c3ccccc23)no1)N1CCCC1,91.24
3,CN(CCc1cccs1)C(=O)Nc1ccc2c(c1)C(=O)N(C)CC2,-32.58
4,COc1ncnc2c1CCN(C(=O)NCc1cccc(F)c1)CC2,-12.16
5,Cn1nc(C(=O)NC2CCCCC2)cc1NC(=O)C1CC1,0.3949
6,Cc1oc(C)c(C(=O)NCc2cccnc2N(C)C)c1C,-9.408
7,COc1c(F)ccc(C(=O)N2CC[C@H](CO)[C@@H](O)C2)c1F,0.1381
8,CCc1nnc(CN(C)C[C@@H]2CCCN3CCCC[C@H]23)o1,-11.52
9,CSC(C)Cc1c(-c2ccccc2)ncn1CCCNc1cccnc1 (stereo not drawn),-5.851
10,CCC1CCN(CCn2cnc3c(C)csc3c2=O)CC1,-5.154
11,CS(=O)(=O)N1C[C@H](C(=O)Nc2cccnc2)C[C@H]2OCC[C@H]21.O=C(O)C(F)(F)F,-10.82
12,CC(C)C(=O)NCc1cccc(N2CCCCC2=O)c1,-5.894
13,O=C(N[C@H]1CC[C@H](O)CC1)c1ccc2nc(-c3ccc(F)cc3)cn2c1,-4.798
14,CCn1cc(NC(=O)NCc2ccc3c(c2)OCO3)cn1,135.2
15,O=C(N[C@@H]1CCNC[C@H]1O)c1ccc(-c2ccc(F)cc2)cc1,15.94
16,COCCN1CCC2(CCCN(Cc3ccoc3)C2)C1=O.O=C(O)C(F)(F)F (stereo not drawn),89.97
17,CCC(Nc1nccc(C2CCCC2)n1)c1ccncc1 (stereo not drawn),-45.04
18,COCC(=O)NCC1Cn2nnc(-c3ccncc3)c2CO1.O=C(O)C(F)(F)F (stereo not drawn),-3.08
19,O=C(CCCc1ccccc1)Nc1cnc(N2CCOCC2)nc1,-16.01
20,Cc1cccc(Nc2nccnc2C2CCCN(CC(=O)N(C)C)C2)n1 (stereo not drawn),110.8
21,COC(=O)C(NC(=O)C(C)C)c1cc(F)ccc1F (stereo not drawn),-7.207

row,Compound,Percent Effect [%]
1,O=C(c1ccccc1OC1CCCC1)N1CCCC(n2cncn2)C1 (stereo not drawn),131.9
2,O=C(NCCc1cc2nc(-c3ccncc3)ccn2n1)C1CC1,124.8
3,CCCc1nc(CN2CCc3c(ncn3C3CC3)C2)cs1,72.74
4,COc1ccc(C2(C(=O)N3CC(c4cccnc4)C3)CC2(C)C)cc1 (stereo not drawn),-12.52
5,Cc1nc(C)c(C(=O)N2CCc3nnc(C4CCCCN4C)n3CC2)s1 (stereo not drawn),78.92
6,COc1cccc(OC)c1-c1ccnc2cc(CC(=O)N(C)C)nn12,89.81
7,CNS(=O)(=O)Cc1cccc(CNc2ccc(Cl)cn2)c1,7.116
8,O=C(CCn1cccn1)N1CCC(C2CCN(c3ncccn3)CC2)C1 (stereo not drawn),0.2616
9,OC(CN(Cc1ccccc1)Cc1cscn1)c1ccco1 (stereo not drawn),18.92
10,Cc1cccc(CC(=O)Nc2cccnc2N2CCC(CO)CC2)c1,-12.05
11,Cc1nc(C)c(C(=O)N2CCCc3c(F)ccc(F)c32)o1,-4.238
12,COC(=O)NCc1cc2n(n1)CCCN(C(C)=O)C2,17.7
13,CCc1noc(C)c1C(=O)N1CCC(c2[nH]ncc2S(C)(=O)=O)C1 (stereo not drawn),111.9
14,CCOC1CCC2(CCN(C(=O)c3c[nH]cn3)CC2)c2ccccc21 (stereo not drawn),107.8
15,COCCNC(=O)c1ccc(NCc2c(C)noc2C)cc1Cl,99.6
16,CCC[C@H]1CN(S(=O)(=O)c2ccc(-c3c(C)noc3C)s2)C[C@@H]1N,-6.038
17,O=C(CCCc1ncc(-c2ccccc2)o1)N1CCN(CCO)CC1,-1.483
18,O=C(O)C(c1ccc2[nH]ccc2c1)N1CCOCC1 (stereo not drawn),14
19,Cn1c(CN2CCN(CC3CCCO3)CC2)nc2ccccc21 (stereo not drawn),-23.45
20,CC(C)OCCN1CCN(C(=O)c2cccc(CC#N)c2)CC1,4.967
21,Cc1cc(N(C)C)nc(N(C)Cc2csc(C)n2)n1,-1.887
